From PubChem BioAssay AID1159580 (chemical genetic matrix, 2015)
In all, about 5,500 compounds went through this assay and about 2,000 (36%) were called active. Inconclusive results (about 18%) are left out. Rule as the data show it: active = normalized growth mostly below about 0.91 (no sharp cut-off); inconclusive = no clear call, values can overlap the other calls; inactive = mostly above about 0.92. This is one part of the list.

Assay: chemical genetic growth profiling, strain panel (AID 1159580);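 also: tested at 20 µM; growth read once vehicle control cultures reached saturation at 30 °C; 1 = growth at the plate median or of vehicle wells; lower values mean less growth of the strain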
Details: growth OD

Measured: normalized growth

C[C@]12CCC3c4ccc(O)cc4CCC3C1CC[C@@H]2O (stereo not given in full)
inactive: S. cerevisiae deletion strains, locus YJR066W, strain TOR1, hits give low values 0.902 | S. cerevisiae deletion strains, locus YJR075W, strain HOC1, hits give low values 1.02 | S. cerevisiae deletion strains, locus YKL009W, strain mrt4, hits give low values 0.892 | S. cerevisiae deletion strains, locus YKL068W, hits give low values 1.02 | S. cerevisiae deletion strains, locus YKL085W, strain MDH1 (second series), hits give low values 1.04 | S. cerevisiae deletion strains, locus YKL085W, strain MDH1, hits give low values 1.04 | S. cerevisiae deletion strains, locus YKL160W, strain elf1, hits give low values 0.988 | S. cerevisiae deletion strains, locus YKL190W, strain CNB1, hits give low values 1.03 | S. cerevisiae deletion strains, locus YKR001C, strain vps1, hits give low values 0.915 | S. cerevisiae deletion strains, locus YKR026C, strain gcn3, hits give low values 1.03 | S. cerevisiae deletion strains, locus YKR091W, strain srl3, hits give low values 1.02 | S. cerevisiae deletion strains, locus YLL001W, strain dnm1, hits give low values 1.02 | S. cerevisiae deletion strains, locus YLL026W, hits give low values 0.982 | S. cerevisiae deletion strains, locus YLL041C, strain sdh2, hits give low values 1.02 | S. cerevisiae deletion strains, locus YLR027C, strain aat2, hits give low values 0.973 | S. cerevisiae deletion strains, locus YLR039C, strain RIC1, hits give low values 0.866 | S. cerevisiae deletion strains, locus YLR058C, strain SHM2, hits give low values 1 | S. cerevisiae deletion strains, locus YLR102C, strain apc9, hits give low values 1.01 | S. cerevisiae deletion strains, locus YLR113W, strain HOG1, hits give low values 0.983 | S. cerevisiae deletion strains, locus YLR221C, strain rsa3, hits give low values 0.977 | S. cerevisiae deletion strains, locus YLR258W, strain gsy2, hits give low values 0.96 | S. cerevisiae deletion strains, locus YLR262C, strain YPT6, hits give low values 0.819 | S. cerevisiae deletion strains, locus YLR268W, strain sec22, hits give low values 0.936 | S. cerevisiae deletion strains, locus YLR320W, strain mms22, hits give low values 0.892 | S. cerevisiae deletion strains, locus YLR330W, strain CHS5, hits give low values 1 | S. cerevisiae deletion strains, locus YLR342W, strain FKS1 (second series), hits give low values 0.868 | S. cerevisiae deletion strains, locus YLR342W, strain FKS1, hits give low values 1 | S. cerevisiae deletion strains, locus YLR357W, strain rsc2, hits give low values 1.03 | S. cerevisiae deletion strains, locus YLR370C, strain arc18, hits give low values 1 | S. cerevisiae deletion strains, locus YLR371W, strain rom2, hits give low values 1.02 | S. cerevisiae deletion strains, locus YLR384C, strain iki3, hits give low values 1.02 | S. cerevisiae deletion strains, locus YLR418C, strain cdc73, hits give low values 0.896 | S. cerevisiae deletion strains, locus YML016C, strain PPZ1, hits give low values 1.01 | S. cerevisiae deletion strains, locus YML032C, strain rad52, hits give low values 0.977 | S. cerevisiae deletion strains, locus YML120C, strain ndi1, hits give low values 0.996 | S. cerevisiae deletion strains, locus YML124C, strain tub3, hits give low values 1.01 | S. cerevisiae deletion strains, locus YMR058W, strain fet3, hits give low values 0.917 | S. cerevisiae deletion strains, locus YMR078C, strain ctf18, hits give low values 0.985 | S. cerevisiae deletion strains, locus YMR125W, strain sto1, hits give low values 1.1 | S. cerevisiae deletion strains, locus YMR129W, hits give low values 1.02 | S. cerevisiae deletion strains, locus YMR205C, strain PFK2, hits give low values 1.01 | S. cerevisiae deletion strains, locus YMR223W, strain ubp8, hits give low values 0.974 | S. cerevisiae deletion strains, locus YMR231W, strain pep5, hits give low values 1.01 | S. cerevisiae deletion strains, locus YMR263W, strain SAP30, hits give low values 0.98 | S. cerevisiae deletion strains, locus YMR307W, strain GAS1, hits give low values 0.929 | S. cerevisiae deletion strains, locus YNL067W, strain RPL9B, hits give low values 0.978 | S. cerevisiae deletion strains, locus YNL071W, strain lat1, hits give low values 0.958 | S. cerevisiae deletion strains, locus YNL153C, strain GIM3, hits give low values 0.955 | S. cerevisiae deletion strains, locus YNL183C, strain NPR1, hits give low values 0.912 | S. cerevisiae deletion strains, locus YNL209W, strain ssb2, hits give low values 1.01 | S. cerevisiae deletion strains, locus YNL233W, strain BNI4, hits give low values 0.997 | S. cerevisiae deletion strains, locus YNL248C, strain rpa49, hits give low values 0.993 | S. cerevisiae deletion strains, locus YNL250W, strain rad50, hits give low values 0.955 | S. cerevisiae deletion strains, locus YNL271C, strain bni1, hits give low values 0.977 | S. cerevisiae deletion strains, locus YNL307C, strain MCK1, hits give low values 0.987 | S. cerevisiae deletion strains, locus YNL322C, strain KRE1 (second series), hits give low values 1.03 | S. cerevisiae deletion strains, locus YNR049C, strain mso1, hits give low values 1.02 | S. cerevisiae deletion strains, locus YNR052C, strain pop2, hits give low values 0.928 | S. cerevisiae deletion strains, locus YOL006C, strain TOP1, hits give low values 0.744 | S. cerevisiae deletion strains, locus YOL012C, strain htz1 1.8 | S. cerevisiae deletion strains, locus YOL147C, strain pex11, hits give low values 1 | S. cerevisiae deletion strains, locus YOR001W, strain rrp6, hits give low values 0.948 | S. cerevisiae deletion strains, locus YOR061W, strain CKA2, hits give low values 0.984 | S. cerevisiae deletion strains, locus YOR069W, strain VPS5, hits give low values 1 | S. cerevisiae deletion strains, locus YOR070C, strain gyp1, hits give low values 0.974 | S. cerevisiae deletion strains, locus YOR080W, strain dia2, hits give low values 0.996 | S. cerevisiae deletion strains, locus YOR083W, strain WHI5, hits give low values 0.96 | S. cerevisiae deletion strains, locus YOR106W, strain vam3, hits give low values 0.934 | S. cerevisiae deletion strains, locus YOR136W, strain idh2, hits give low values 0.978 | S. cerevisiae deletion strains, locus YOR144C, strain elg1, hits give low values 0.974 | S. cerevisiae deletion strains, locus YOR231W, strain MKK1, hits give low values 0.928 | S. cerevisiae deletion strains, locus YOR265W, strain rbl2, hits give low values 0.986 | S. cerevisiae deletion strains, locus YOR270C, strain vph1, hits give low values 0.797 | S. cerevisiae deletion strains, locus YOR290C, strain snf2, hits give low values 0.906 | S. cerevisiae deletion strains, locus YOR316C, strain cot1, hits give low values 1 | S. cerevisiae deletion strains, locus YPL051W, strain arl3, hits give low values 0.953 | S. cerevisiae deletion strains, locus YPL055C, strain LGE1, hits give low values 0.907 | S. cerevisiae deletion strains, locus YPL078C, strain atp4, hits give low values 0.963 | S. cerevisiae deletion strains, locus YPL106C, strain sse1, hits give low values 1.08 | S. cerevisiae deletion strains, locus YPL240C, strain hsp82, hits give low values 0.999 | S. cerevisiae deletion strains, locus YPL256C, strain CLN2, hits give low values 0.99 | S. cerevisiae deletion strains, locus YPR119W, strain clb2, hits give low values 1.03 | S. cerevisiae deletion strains, locus YPR141C, strain kar3, hits give low values 1.03 | S. cerevisiae deletion strains, locus YPR163C, strain tif3, hits give low values 0.963 | S. cerevisiae deletion strains, locus YPR167C, strain met16, hits give low values 0.985 | S. cerevisiae deletion strains, strain wtn01, hits give low values 0.92 | S. cerevisiae strains, strain wild type, hits give low values 1
active: S. cerevisiae deletion strains, locus YLR262C, strain YPT6 (second series), hits give low values 0.738 | S. cerevisiae deletion strains, locus YNL298W, strain CLA4, hits give low values 0.897 | S. cerevisiae deletion strains, locus YOR184W, strain ser1, hits give low values 0.857
